Anthrax LF prot – blocks Bacillus anthracis lethal factor protease. inhibition, % at 10 µM. AID 588501. P15917. actives 0.12% (n = 360,000). multiplex microsphere protease cleavage assay, LF; note: plate controls were buffer without enzyme for full effect and enzyme alone for no effect
Bead autofluor – counter-screen for toxin protease inhibitors: compound fluorescence | compound autofluorescence counterscreen, microsphere flow cytometry; stronger effect = higher value | actives 3.1% (n = 360,000) | fluorescence intensity (concentration not given with the values); in the data active = fluorescence intensity above about 16000; inconclusive = no clear call, values can overlap the other calls
BoNT-A LC inh2 – BoNT A light chain protease inhibition. multiplex microsphere protease substrate cleavage, flow cytometry. inhibition, % at 10 µM. actives 0.17% (n = 360,000); note: plate controls were buffer without enzyme for full effect and enzyme alone for no effect
Vc quorum ag – quorum light induction in luxS cqsA deficient V. cholerae. V. cholerae BH1578 lux reporter, luminescence, 6 h. activation, % at 18.7 µM. actives 0.16% (n = 350,000). AID 588436; in the data active = activation mostly above about 9.7%, no sharp cut-off; inconclusive = no clear call, values can overlap the other calls; inactive = mostly below about 3.7%
MazF activator – activators of E. coli MazEF toxin-antitoxin RNase. FAM/BHQ RNA-DNA oligo cleavage fluorescence, 5 h. activation, % at 20 µM. actives 0.32% (n = 350,000); in the data active = activation above about 50%
Target sequence (P0AE70 whole entry, looked up): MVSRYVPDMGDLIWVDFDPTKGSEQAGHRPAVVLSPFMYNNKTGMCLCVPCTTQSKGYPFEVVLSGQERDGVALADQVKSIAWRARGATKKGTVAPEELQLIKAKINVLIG
BoNT-F LC inh – blocks Botulinum neurotoxin F light chain protease. Multiplex microsphere protease cleavage assay, flow cytometry. inhibition, % at 10 µM. actives 0.22% (n = 360,000). AID 588497; in the data active = inhibition above about 35%, passing the limit was not always enough; inconclusive = no clear call, values can overlap the other calls; note: plate controls were buffer without enzyme for full effect and enzyme alone for no effect
* marks the source's active call; other numbers are inactive results; i = inactive; ? = inconclusive; . = no result given. Shown are actives, neighbours in structure and some others; about 3.9% of the full set was active somewhere. Cut-off read from the data, not from the text of the source, unless noted: active = inhibition above about 30%; inconclusive = no clear call, values can overlap the other calls; inactive = below that.

SMILES	Anthrax LF prot	Bead autofluor	BoNT-A LC inh2	Vc quorum ag	MazF activator	BoNT-F LC inh
Cc1ccc(NC(=O)Cn2cccc2)cc1Cl	-2	9675	0	0	-11	-2
CC(=O)c1ccc(N2CCN(C(=O)C3(S(=O)(=O)c4ccc(Cl)cc4)CC3)CC2)cc1	-1	19219*	0	1	-4	0
CCOC(=O)COc1ccc(S(=O)(=O)Nc2ccc(C)cc2)cc1	-1	20911*	?	2	-2	-2
COc1ccc(C(CNC(=O)c2cccc(NS(=O)(=O)c3ccccc3)c2)N2CCCC2)cc1 (stereo not given)	-5	6451	-4	i	0	4
Cc1cc2cc(CN(Cc3ccco3)S(=O)(=O)c3c(C)ccc4nsnc34)c(=O)[nH]c2cc1C	1	20470*	?	i	-8	-2
COc1cc(/C=C2/N=C(c3ccccc3F)OC2=O)cc(Cl)c1OS(C)(=O)=O	-6	20200*	-1	0	-1	-3
CC(C)C[C@H]1COc2cccc(N(C)CCO)c2S(=O)(=O)N1	-14	4057	1	.	.	11
CC(=O)Nc1ccc(-c2ccnc3c2CC(C(=O)Nc2cccc(C(F)(F)F)c2)O3)cc1 (stereo not given)	-10	3784	-1	i	.	-16
CC1CN(C(=O)c2ccc(NS(=O)(=O)c3cccc(Cl)c3)cc2)CC(C)O1 (stereo not given)	0	5834	2	0	12	-2
O=C(CCC(=O)NC1CCN(Cc2ccccc2)CC1)NCc1ccco1	-1	23478*	?	2	4	-2
CCCCC(C(=O)O)C(C)CC(=O)Nc1nccs1 (stereo not given)	4	3274	0	-1	8	-1
Cc1nn(Cc2c(F)c(F)c(F)c(F)c2F)c(C)c1NC(=O)c1ccc(COc2ccccc2Cl)cc1	-4	8005	-1	6	-8	2
O=C(CSc1nc2sc3c(c2c(=O)n1-c1ccccc1)CCCC3)N/N=C/c1ccccc1C(=O)O	3	4265	0	7	-24	8
C/C(=N\NC(=O)C1(C)CC1(Br)Br)c1ccc(NC(=O)C2CCC2)cc1 (stereo not given)	-1	3691	-1	0	3	-4
CS(=O)(=O)c1ccc(Cl)c(NC(=O)CSc2nnc3n2CCCCC3)c1	1	3637	0	-1	-2	-3
CCOC(=O)c1nnn(-c2nonc2N)c1-c1ccc(C)cc1	-3	3197	1	0	16	2
O=C(NC1CCCCC1)N1CCN(c2ncccn2)CC1	-3	23207*	1	i	11	5
CC1=CC(=C(C#N)c2nc3ccccc3s2)C=C(C)N1Cc1ccco1	1	12978	3	0	605*	-4
COc1ccccc1-c1cc(C(=O)NC(C)C)no1	1	8192	0	-1	-11	-7
COc1ccc(OC)c(Nc2nc(-c3cccc([N+](=O)[O-])c3)nc3ccccc23)c1	-3	25968*	-4	i	-1	-8
CC(C)c1[nH]c(=O)c(C#N)c2c1COC(C)(C)C2	-1	21618*	-4	1	1	-3
CCN1CCCC1CNC(=O)CCNC(=O)c1cc(OC)c(OC)c(OC)c1 (stereo not given)	-6	10740	0	-6	-7	0
CCOC(=O)c1c(C)n(-c2ccc(C)cc2)c2ccc(OCC(O)CNCC3CCCO3)cc12 (stereo not given)	-3	4774	0	i	-15	-16
Cn1cc(C(=O)NCCN2CCN(c3cccc(Cl)c3)CC2)c2c3ccccc3n(C)c2c1=O	-3	23347*	-1	0	3	-2
COc1ccc(Sc2nc(-c3ccccn3)ncc2OC)cc1	2	4049	-2	1	14	2
SMILES	Anthrax LF prot	Bead autofluor	BoNT-A LC inh2	Vc quorum ag	MazF activator	BoNT-F LC inh
COCCCNC(=O)CSc1nc2ccccc2c(=O)n1CCCC(=O)NCC1CCCO1 (stereo not given)	-3	22765*	?	0	6	-1
CC(C)Cc1nc2sc3c(c2c(=O)n1N)CC(C)(C)OC3	1	4423	1	i	13	4
Cc1ccc2nc(C3CCN(CC(=O)Nc4ccc5c(c4)OCCO5)CC3)[nH]c2c1	-1	23511*	0	0	5	-4
CSCC[C@H](NC(=O)C1CCC(CNC(=O)[C@@H]2CCCN2C(=O)OC(C)(C)C)CC1)C(=O)O (stereo not given in full)	9	3294	-1	0	6	-11
O=C(c1cc(Cl)nc2ccccc12)N1CCN(Cc2ccc3c(c2)OCO3)CC1	-1	3844	0	i	2	-2
Nc1nc(SCC(=O)NCC2CCCO2)n[nH]1 (stereo not given)	-7	3610	-2	4	0	-37
CCCN(CCC)S(=O)(=O)c1ccc(NS(=O)(=O)c2ccc(F)cc2)cc1	-3	17098*	-2	0	6	-1
CCCNC(=O)C1(C)CCN(C(=O)COCc2ccccc2)C1 (stereo not given)	-4	3818	0	-5	.	-9
O=C(Cc1cccs1)N1CCN(S(=O)(=O)c2ccc(Br)cc2)CC1	1	2233	0	0	-1	1
Cc1ccc2c(=O)n3c(nc2c1)C(CC(C)C)NC(=O)c1cccnc1-3 (stereo not given)	-3	3565	0	0	7	-9
C=CCN1C(=O)C(C(C)CC)NC1=S (stereo not given)	-5	18817*	?	2	-3	8
COc1ccc(NC(=O)c2nc[nH]c2C(=O)N(C)CCO)cc1	-5	3937	-1	0	-2	-6
Cc1cc(OC(C)C(=O)Nc2ccncc2)ccc1Cl (stereo not given)	5	3996	-5	0	6	4
CCC1(c2ccccc2)NC(=O)N(CC(=O)Nc2cc(S(=O)(=O)N3CCCCC3)ccc2OC(C)C)C1=O (stereo not given)	2	5630	1	0	2	1
Cc1cc([N+](=O)[O-])ccc1N1C(=O)c2ccc(C(=O)Nc3ccccc3C(=O)O)cc2C1=O	-2	3407	1	i	-12	6
C=CCn1c(SCC(=O)Nc2ccccc2OC)nnc1-c1ccccn1	-1	16901*	-1	-6	8	-1
CCn1c(COc2ccc(=O)n(-c3ccccc3)n2)nnc1SCc1ccccc1	-1	21225*	-2	3	-1	-5
OCCNc1nc(C2CC2)nc2c1nnn2Cc1ccccc1Cl	0	23293*	?	i	2	-2
COc1ccc(CN(Cc2cc3cc(OC)c(OC)cc3[nH]c2=O)C(=O)NC2CCCCC2)cc1	-5	22119*	-1	0	21	-1
Cc1cc(C)n(-c2nc(NCCC(C)C)c3c4c(sc3n2)COC(C)(C)C4)n1	-11	19196*	13	i	7	13
S=C(NCc1ccccn1)Nc1cccc(Cl)c1	-3	2207	0	.	-8	2
COc1ccc(CC(=O)NC2CCN(CC(=O)Nc3ccc4c(c3)OCCO4)CC2)cc1OC	-4	23401*	-1	i	-1	-4
CCOC(=O)N1CCN(c2cc3[nH]c(=S)[nH]c3cc2F)CC1	0	21312*	8	-1	-8	8
CCOC(=O)C1=C(C)NC(SC)=C(C#N)C1CC(C)C (stereo not given)	.	.	.	i	0	.
Cc1ccsc1/C=N/NC(=O)C1C(=O)NCC1c1ccccc1 (stereo not given)	.	.	.	.	5	.

Screening results (PubChem)
